Measurements: PubChem BioAssay AID652058 (Broad Institute, 2013)
Screen size: about 1,200 compounds; about 870 (72%) were called active. Inconclusive results (about 3%) are left out.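 Rule for the calls: active = every test run fits a falling curve whose half-maximal concentration is at most twice the top valid dose; inconclusive = runs disagree, or flat 30 to 70% inhibition, or poor fit; inactive = every run inactive: flat, rising or weaker potency.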 So high a share suggests a set chosen from earlier hits. These entries were drawn from the full list. Results with a measured potency or affinity are listed apart.

Test: blockers of HIV-1 ZM109 envelope-driven cell-cell fusion – HeLa effector, CEM target cells, luciferase, cherry-pick, dose response (AID 652058)
Details: HeLa Env/CEM cell fusion, 16-24 h; series mostly up to 35 µM

Activity change, negative = inhibition, inactive:
CCOC(=O)c1cnc2ccc(OCC)cc2c1NCc1ccccc1OC, COc1ccc(NC(=O)C2(C)CCN2Cc2ccccc2OC(F)F)cc1OC (stereo unspecified), COc1ccc(OC2C(=O)N(Cc3ccc4c(c3)OCO4)C2c2cccs2)cc1 (stereo unspecified), Cc1cc(C(=O)N2CCC(C(=O)O)CC2)c(C(F)(F)F)o1, CCOc1ccc(OCc2cccc(C(=O)N/N=C/c3cccnc3)c2)cc1, CCCOc1ccc(C(F)(F)F)cc1NC(=O)CCc1c(C)noc1C, Cc1ccc(C)c(CNc2ccc(S(=O)(=O)N3CCCCC3)cc2)c1, Cc1ccc(S(=O)(=O)N[C@H]2C=C[C@H](CC(=O)N3CCC(Cc4ccccc4)CC3)O[C@H]2CO)cc1, CCCNC(=O)C[C@H]1C[C@H]2c3cc(NC(=O)CN(C)C)ccc3O[C@H]2[C@@H](CO)O1, CN1CCN(C(=O)C[C@H]2C[C@@H]3c4cc(NS(C)(=O)=O)ccc4O[C@@H]3[C@H](CO)O2)CC1, O=C(C[C@@H]1C[C@H]2c3cc(NC(=O)Nc4ccc(F)cc4)ccc3O[C@H]2[C@H](CO)O1)NCC1CC1, O=C(C[C@@H]1C[C@H]2c3cc(NC(=O)NC4CCCCC4)ccc3O[C@H]2[C@@H](CO)O1)NCc1ccncc1, CCCNC(=O)C[C@H]1C[C@H]2c3cc(NC(=O)CN(C)C)ccc3O[C@H]2[C@H](CO)O1, O=C(Nc1ccc(F)cc1)Nc1ccc2c(c1)[C@H]1C[C@@H](CC(=O)N3CCCCC3)O[C@H](CO)[C@H]1O2, O=C1c2cccnc2C(Nc2ccc(S(=O)(=O)N3CCCCC3)cc2)N1Cc1ccccc1 (stereo unspecified), COc1ccc(COC(=O)C2=C(C)NC(=O)NC2c2ccc(OC)cc2)cc1 (stereo unspecified), Cc1cccc(NC(=O)C2CCN(S(=O)(=O)c3ccc4c(c3)OCCCO4)CC2)n1, CCc1ccc(-c2nc(CN3CCC(C(=O)NCCc4ccc(OC)c(OC)c4)CC3)c(C)o2)cc1, O=C(Nc1ccc(N2CCN(C(=O)c3ccccc3)CC2)c(Cl)c1)c1cccnc1, COc1ccccc1CCNCc1ccc(OC)c(OCc2ccccc2)c1, CCN1C(=O)[C@H]2[C@@H](c3ccc(C(F)(F)F)cc3)N[C@]3(CCCN(Cc4ccccc4)C3=O)[C@H]2C1=O, Cc1ccc(-n2nc3c(c2NC(=O)c2ccco2)CS(=O)C3)cc1 (stereo unspecified), FC(F)(F)c1nc(-c2cccs2)ncc1-c1nnnn1-c1ccc(Cl)cc1, Cc1ccc(S(=O)(=O)Nc2ccc3c(c2)C(=O)N([C@H](C)CO)C[C@@H](C)[C@H](CN(C)S(=O)(=O)c2ccc(F)cc2)O3)cc1, C[C@H](CO)N1C[C@H](C)[C@H](CN(C)S(=O)(=O)c2ccc(F)cc2)Oc2ccc(NS(=O)(=O)c3ccccc3)cc2CC1=O, C=CCN1C(=S)CC(c2ccccc2)=Nc2ccccc21, CC1CCCN(C(=O)c2ccc(S(=O)(=O)N3CCC(c4nc5ccccc5s4)CC3)cc2)C1 (stereo unspecified), CS(=O)(=O)Nc1ccc2c(c1)[C@H]1C[C@H](CC(=O)N3CCc4ccccc4C3)O[C@H](CO)[C@H]1O2, CS(=O)(=O)Nc1ccc2c(c1)[C@H]1C[C@H](CC(=O)NCc3ccc(-c4ccccc4)cc3)O[C@H](CO)[C@H]1O2, CS(=O)(=O)Nc1ccc2c(c1)[C@@H]1C[C@@H](CC(=O)N3CCc4ccccc4C3)O[C@H](CO)[C@@H]1O2, CCN(c1nc(N)c(C(=O)N=C(N)N)nc1Cl)C(C)C, CCN(CC)CCN(C(=O)c1cc(Cl)sc1Cl)c1nc2cc3c(cc2s1)OCO3, CCC(=O)N(C)C(c1ccccc1Cl)c1nnnn1-c1c(C)cccc1C (stereo unspecified), O=C(O)C[C@@H]1C=C[C@H](NC(=O)Nc2ccccc2)[C@H](CO)O1, O=C(O)C[C@@H]1C=C[C@@H](NC(=O)Nc2ccccc2)[C@H](CO)O1, Cc1nc2ccccc2c2oc(C(=O)NCc3ccc4c(c3)OCO4)cc12, O=C(Nc1ccc(Cl)cc1)C1CCCN(C2=NS(=O)(=O)c3ccccc32)C1 (stereo unspecified), C[C@H]1CN([C@@H](C)CO)C(=O)Cc2cc(NS(=O)(=O)c3ccccc3)ccc2O[C@@H]1CN(C)Cc1ccc(Cl)c(Cl)c1, COc1cc(-c2c(-c3cc(OC)c(OC)c(OC)c3)noc2C)ccc1F, CC1Cc2cc(-c3csc(NC(=O)Cc4cccs4)n3)ccc2N1S(C)(=O)=O (stereo unspecified), COCCCn1c(-c2ccc(S(=O)(=O)N3CCOCC3)cc2)csc1=Nc1ccccc1, O=C(Nc1nc(COc2ccccc2)cs1)C12CC3CC(CC(C3)C1)C2, COc1ccc(S(=O)(=O)n2ccc(-c3ccc(OCCN(C)c4ccccn4)cc3)n2)cc1, COc1ccccc1S(=O)(=O)Cc1ccc(C(=O)N2CCN(c3cccc(Cl)c3)CC2)o1, O=C(c1ccccc1F)N1CCN(Cc2cccc(Cl)c2)CC1, CCOC(=O)C1CCN(C(=O)c2ccc3c(c2)C(=O)N(c2ccccc2C)C3=O)CC1, COc1ccc(OCC(=O)Nc2ccccc2N2CCCCC2)cc1, Cc1cc(Cl)ccc1OCC(=O)NNC(=O)C1CSC2(C)CCC(=O)N12 (stereo unspecified), CS(=O)(=O)N1CCN(c2ccccc2NC(=O)C(c2ccccc2)c2ccccc2)CC1, O=C(c1ccc(Cl)s1)N1CCN(c2nc3ccccc3s2)CC1, CCOC(=O)c1cccc(NS(=O)(=O)c2ccc(NC(C)=O)cc2)c1, O=C(Nc1ccc(CN2CCS(=O)(=O)CC2)cc1)c1ccc(C(F)(F)F)cc1, O=C(Nc1cc2c3c(c1)CC(=O)N3CCC2)c1ccc(Cl)cc1, C=CC[n+]1c(-c2ccc(C)cc2)csc1NNC(=O)Nc1ccccc1, Cc1noc(C)c1S(=O)(=O)N(C)C[C@H]1Oc2ccc(NC(=O)Nc3ccccc3)cc2CC(=O)N([C@H](C)CO)C[C@H]1C, N#C/C(=N\Nc1ccc(Cl)cc1)C(=O)c1ccccc1
